These results are taken from PubChem BioAssay (EPA / NIEHS).

Assay [1] is described as follows: APR_HepG2_P-H2AX_72hr: Apredica 72-hour HepG2 Assay for H2AX Phosphorylation (AID 2282916).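 Also: phospho-histone H2A.x immunostain intensity per cell marking DNA damage.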 The following applies: imaging, actives raise or lower the signal. A digest of the protocol: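 Phospho-H2A.x imaging endpoint in HepG2 after 72 hr compound exposure (0.39–200 uM, duplicate wells). Activity derived by bidirectional curve fitting with DMSO as baseline.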
Assay [2] in a line: APR_HepG2_MitoMembPot_72hr: Apredica 72-hour HepG2 Assay for Mitochondrial Membrane Potential (AID 2282917). To be noted: imaging, actives raise or lower the signal. A digest of the protocol:
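HepG2 cells dosed 72 hr with compound at 0.39–200 uM in duplicate, 0.5% v/v DMSO final. Mitochondria stained with 250 nM MitoTracker Red CMXRos for 30 min before formaldehyde fixation, imaged by high-content fluorescence; bidirectional fit versus DMSO.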

Assay [3] in a line: APR_HepG2_MitoticArrest_72hr: Apredica 72-hour HepG2 Assay for Mitotic Arrest (AID 2282918). The following applies: high-content imaging, actives raise or lower the signal. A digest of the protocol:
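Using high-content imaging of fixed HepG2 cells, phospho-histone H3 signal was measured following a 72 hr incubation with ten-point compound dilutions up to 200 uM. DMSO served as the negative control and baseline for bidirectional curve fitting.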

Assay [4] in a line: APR_HepG2_MicrotubuleCSK_72hr: Apredica 72-hour HepG2 Assay for Microtubule CSK Stabilty (AID 2282919). To be noted: HepG2 microtubule cytoskeleton, high-content imaging, actives raise or lower the signal. A digest of the protocol:
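HepG2, 72 hr cmpd exposure, 0.39–200 uM (10 pts, duplicate), 0.5% DMSO. 3.7% formaldehyde fix, 0.5% Triton perm, anti-alpha-tubulin/Cy5 plus Hoechst. HCS fluorescence intensity; bidirectional fit vs DMSO baseline; taxol as positive control.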

A short description of assay [5]: APR_HepG2_P-H2AX_24hr: Apredica 24-hour HepG2 Assay for H2AX Phosphorylation (AID 2282920). The following applies: high-content imaging, actives raise or lower the signal. A digest of the protocol: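 Human HepG2 liver cells, treated 24 hr with test chemicals (0.39–200 uM, final DMSO 0.5% v/v), are fixed and co-stained for phospho-H2A.x and c-Jun with Hoechst. Imaged intensity is fitted in both directions against DMSO controls.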

The nature of assay [6]: APR_HepG2_StressKinase_72hr: Apredica 72-hour HepG2 Assay for Stress Kinase (AID 2282921). The following applies: HepG2 stress kinase (phospho-c-Jun) imaging, actives raise or lower the signal. A digest of the protocol: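 Stress kinase signal reflects nuclear phospho-c-Jun staining in fixed, permeabilized cells exposed 72 h to compound at 0.39–200 uM; DMSO-normalized, fitted for increases or decreases.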

A short description of assay [7]: APR_HepG2_StressKinase_24hr: Apredica 24-hour HepG2 Assay for Stress Kinase (AID 2282922). The following applies: HepG2 stress kinase (phospho-c-Jun) imaging, actives raise or lower the signal. The method in brief:
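Read-out: phospho-c-Jun immunofluorescence (Cy3 secondary) quantified by high-content imaging at 20x, nuclei defined by Hoechst 33342. Human HepG2 liver cells dosed 24 hr, 0.39–200 uM, DMSO 0.5% v/v; gain or loss of signal fitted relative to DMSO.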

Assay [8] in a line: APR_HepG2_p53Act_72hr: Apredica 72-hour HepG2 Assay for p53 Activation (AID 2282923).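 Also: average cellular p53 protein immunofluorescence intensity in HepG2 cells.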 The following applies: high-content imaging, actives raise or lower the signal. The method in brief: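 Fixed-cell p53 staining (sheep primary, Cy5 secondary) measured by fluorescence imaging following 72 hr treatment at 0.39–200 uM in 0.5% DMSO; DMSO served as negative control and baseline.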

A short description of assay [9]: APR_HepG2_MitoMass_72hr: Apredica 72-hour HepG2 Assay for Mitochondrial Mass (AID 2282924).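 Also: MitoTracker Red CMXRos stain intensity per cell imaged as mitochondrial mass.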 To be noted: high-content imaging, actives raise or lower the signal. The method in brief: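 Read-out: MitoTracker Red fluorescence intensity from automated imaging (20x, six fields per well) in human HepG2 liver cells. Dosing ran 72 hr, 0.39–200 uM, 0.5% DMSO; bidirectional curve fitting versus DMSO baseline.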

Assay [10] is described as follows: APR_HepG2_NuclearSize_72hr: Apredica 72-hour HepG2 Assay for Nuclear Size (AID 2282925). The following applies: high-content imaging, actives raise or lower the signal. The method in brief:
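Read-out: nuclear diameter from Hoechst 33342 images (ArrayScan, 20x, six fields/well), via cell-cycle image analysis. HepG2 were dosed 0.39–200 uM for 72 hr in 0.5% DMSO. Bidirectional fit relative to DMSO.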

Assay [11] is described as follows: ATG_CRE_CIS: Attagene CIS-FACTORIAL HepG2 Assay for human cAMP Responsive Element (CRE) binding protein 3 (AID 2282926). To be noted: HepG2 CRE cis-reporter, Attagene multiplexed mRNA; actives raise or lower the signal. The method in brief:
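Liver-derived HepG2, transfected with a CRE-containing reporter panel, exposed 24 h; transcript levels sized and quantified by capillary electrophoresis of labelled amplicons; signal changes either way referenced to vehicle.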

In assay [12] the target is CCAAT/enhancer-binding protein beta (Homo sapiens) (UniProt P17676). The experiment in a line: ATG_C_EBP_CIS: Attagene CIS-FACTORIAL HepG2 Assay for human CCAAT/Enhancer Binding Protein (C/EBP) beta (AID 2282927). The following applies: HepG2 Attagene cis-factorial transcription factor reporter; actives raise or lower the signal. The method in brief:
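Transiently transfected HepG2 (MRTU library, endogenous TF-driven promoters); 24 h dosing; total RNA → oligo(dT) RT → PCR → 6-FAM primer extension → HpaI digest → CE; fit bidirectionally vs DMSO.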

The nature of assay [13]: ATG_CMV_CIS: Attagene CIS-FACTORIAL HepG2 Assay for human CMV (Internal Marker) (AID 2282928).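 Also: endpoint acts as a background internal control marker rather than a target.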 To be noted: HepG2 CMV promoter reporter, transcription factor profiling; actives raise or lower the signal. The method in brief: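 Fluorescence intensity of RT-PCR-derived reporter fragments, resolved by capillary electrophoresis, gives the signal. HepG2 liver cells bearing transfected cis-element reporters were treated 24 h; activity in either direction was fit relative to DMSO-treated controls.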

Assay [14] has as its target Aryl hydrocarbon receptor (Homo sapiens) (UniProt P35869). Briefly: ATG_Ahr_CIS: Attagene CIS-FACTORIAL HepG2 Assay for human Aryl Hydrocarbon Receptor (Ahr) (AID 2282930). The following applies: HepG2 AhR cis-factorial reporter transcription; actives raise or lower the signal. A digest of the protocol:
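Read-out: reporter mRNA quantified by RT-PCR with fluorescent primer extension and capillary electrophoresis. Human HepG2 liver cells carried transfected cis-promoter reporter units and were exposed to chemical for 24 h; gain or loss fitted relative to DMSO.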

Assay [15] is described as follows: ATG_AP_1_CIS: Attagene CIS-FACTORIAL HepG2 Assay for human Activator Protein 1 (AP-1) (AID 2282931). The following applies: HepG2 Attagene cis-factorial AP-1 reporter mRNA; actives raise or lower the signal. A digest of the protocol: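 Reporter transcripts were measured 24 h after dosing by RT-PCR and capillary electrophoresis of fluorescent fragments. Cells: HepG2 carrying transfected cis-regulated reporter constructs reading endogenous factor activity. Gain or loss fitted against DMSO.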

The nature of assay [16]: ATG_AP_2_CIS: Attagene CIS-FACTORIAL HepG2 Assay for human Activator Protein 2 (AP-2) (AID 2282932). The following applies: HepG2 AP-2 cis-reporter, Attagene transcription factor profiling; actives raise or lower the signal. The method in brief: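 Read-out: fluorescent reporter mRNA via RT-PCR and capillary electrophoresis, 24 h post-dose in transiently transfected HepG2. Endogenous factors drive cis-promoter reporters; gain or loss of signal fitted bidirectionally against DMSO.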

Assay [17] in a line: ATG_BRE_CIS: Attagene CIS-FACTORIAL HepG2 Assay for human Bone Morphogenetic Protein (BMP) Response Element (BRE) (AID 2282933). To be noted: HepG2 BMP response element reporter, Attagene transcription factor profiling; actives raise or lower the signal. The method in brief:
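Gain- or loss-of-signal was derived by bidirectional fitting against DMSO controls. The signal came from reporter mRNA, measured by RT-PCR and capillary electrophoresis, in HepG2 cells transiently carrying multiple reporter units and dosed for 24 h.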

Assay [18] deals with Retinoic acid receptor alpha (Homo sapiens) (UniProt P10276). Briefly: ATG_DR5_RAR_CIS: Attagene CIS-FACTORIAL HepG2 Assay for human Retinoic Acid Receptor Alpha (RARE), DR5 submotif (AID 2282934). To be noted: HepG2 Attagene cis-factorial RARE DR5 reporter, mRNA; actives raise or lower the signal. A digest of the protocol: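 Read-out: DR5-driven reporter transcript measured by RT-PCR, 6-FAM primer extension, HpaI digest and capillary electrophoresis. Human HepG2 liver cells carry transiently transfected cis-element reporter constructs; dosing lasts 24 h. Gain or loss of signal fitted against DMSO baseline.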
Retinoic acid receptor alpha (Homo sapiens), sequence (P10276 whole entry, looked up): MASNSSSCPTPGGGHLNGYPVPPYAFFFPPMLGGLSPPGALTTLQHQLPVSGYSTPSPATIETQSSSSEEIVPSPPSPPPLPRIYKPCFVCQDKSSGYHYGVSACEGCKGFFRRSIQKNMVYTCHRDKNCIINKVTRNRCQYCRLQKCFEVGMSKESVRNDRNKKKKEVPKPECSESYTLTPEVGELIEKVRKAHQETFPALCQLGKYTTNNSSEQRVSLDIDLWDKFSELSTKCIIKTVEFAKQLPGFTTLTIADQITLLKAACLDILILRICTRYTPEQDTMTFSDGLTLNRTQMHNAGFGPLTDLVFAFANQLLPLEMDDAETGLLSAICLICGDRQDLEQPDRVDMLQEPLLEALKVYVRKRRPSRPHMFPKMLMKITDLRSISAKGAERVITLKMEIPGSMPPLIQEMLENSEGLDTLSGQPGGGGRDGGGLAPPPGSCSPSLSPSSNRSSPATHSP

Assay [19] in a line: APR_HepG2_CellLoss_72hr: Apredica 72-hour HepG2 Assay for Cell Loss (AID 2282915). The following applies: high-content imaging. The method in brief:
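HepG2 cells exposed 72 h to compound at 0.39–200 uM (10 concentrations, duplicate) in 0.5% DMSO. Fixed with 3.7% formaldehyde and Hoechst 33342-stained. Imaged at 20x; nuclear count gives cell number, fitted bidirectionally versus DMSO.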

Assay [20] is described as follows: ATG_DR4_LXR_CIS: Attagene CIS-FACTORIAL HepG2 Assay for human Liver X Receptor (LXR), DR4 submotif (AID 2282929). To be noted: HepG2 Attagene DR4 cis-reporter, mRNA transcription; actives raise or lower the signal. The method in brief: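 Readout: reporter transcript fluorescence after RT-PCR and capillary electrophoresis, fitted bidirectionally against DMSO controls. Human HepG2 liver cells carried transiently transfected multiplexed reporter constructs; endogenous transcription factor activity measured 24 h post-dosing.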

Active and inactive are the calls of the source. The calls were made as follows: active = hit-call score of the fitted dose curve at least 0.9, where 1 is the maximum; inactive = score below 0.9.

CCAAT/enhancer-binding protein beta (Homo sapiens), sequence (P17676 whole entry, looked up): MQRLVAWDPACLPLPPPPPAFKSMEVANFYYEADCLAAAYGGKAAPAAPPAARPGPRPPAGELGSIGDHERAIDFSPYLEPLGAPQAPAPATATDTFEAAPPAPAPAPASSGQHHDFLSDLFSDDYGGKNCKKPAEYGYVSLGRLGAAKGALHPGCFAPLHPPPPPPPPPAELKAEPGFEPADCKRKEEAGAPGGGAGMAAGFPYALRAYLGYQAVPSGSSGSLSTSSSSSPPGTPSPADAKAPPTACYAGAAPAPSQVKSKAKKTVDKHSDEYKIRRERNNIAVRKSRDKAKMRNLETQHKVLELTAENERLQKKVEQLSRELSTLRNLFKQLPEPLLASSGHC
Aryl hydrocarbon receptor (Homo sapiens), sequence (P35869 whole entry, looked up): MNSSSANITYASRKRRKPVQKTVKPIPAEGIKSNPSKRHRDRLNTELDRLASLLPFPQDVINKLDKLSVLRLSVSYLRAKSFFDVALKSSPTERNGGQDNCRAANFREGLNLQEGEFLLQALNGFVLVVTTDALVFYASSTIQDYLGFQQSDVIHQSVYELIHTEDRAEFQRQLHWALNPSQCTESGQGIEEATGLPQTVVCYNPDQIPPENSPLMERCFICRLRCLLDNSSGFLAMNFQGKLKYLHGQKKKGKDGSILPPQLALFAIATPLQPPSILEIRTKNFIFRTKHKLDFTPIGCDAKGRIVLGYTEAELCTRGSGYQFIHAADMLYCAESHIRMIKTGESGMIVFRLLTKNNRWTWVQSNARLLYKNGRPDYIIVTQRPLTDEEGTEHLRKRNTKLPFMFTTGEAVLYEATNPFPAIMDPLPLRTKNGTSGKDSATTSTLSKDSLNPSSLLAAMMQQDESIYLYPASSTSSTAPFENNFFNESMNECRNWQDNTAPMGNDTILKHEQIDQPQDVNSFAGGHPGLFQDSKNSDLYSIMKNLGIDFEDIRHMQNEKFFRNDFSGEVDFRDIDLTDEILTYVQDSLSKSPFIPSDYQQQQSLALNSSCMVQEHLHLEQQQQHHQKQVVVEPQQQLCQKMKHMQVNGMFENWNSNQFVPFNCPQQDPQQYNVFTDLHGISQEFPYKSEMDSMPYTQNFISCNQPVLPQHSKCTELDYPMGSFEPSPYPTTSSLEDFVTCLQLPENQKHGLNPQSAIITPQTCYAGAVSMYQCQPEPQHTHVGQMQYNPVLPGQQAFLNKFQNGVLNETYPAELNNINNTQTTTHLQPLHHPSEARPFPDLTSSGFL

On to `CCN(CC)C(=O)SCc1ccc(Cl)cc1`, for which the compound was classed as inactive in assay [1], in assay [2], in assay [3], in assay [4], in assay [5] and in assay [6]. Moreover, the outcome in assay [7], in assay [8], in assay [9], in assay [10], in assay [11] and in [13] was inactive. In addition, the call in assay [14], in [15], in [16] and in [18] was inactive. The AC50 – broadly, the concentration at which the activity in the assay is half-maximal – is 8.69 µM (active) in assay [12] and 50 µM (active) in assay [17].

Take `CCc1ccc(C(=O)NN(C(=O)c2cc(C)cc(C)c2)C(C)(C)C)cc1`: the AC50 is 43.6 µM (active) in [19], 51.7 µM (active) in assay [4] and 50 µM (active) in assay [20]. Also, the compound was classed as inactive in assay [1], in [2], in assay [3], in assay [5], in [6] and in assay [7]. In addition, the compound was classed as inactive in assay [8], in [9], in [10], in assay [11], in assay [12] and in [13]. Moreover, the compound was classed as inactive in assay [14], in [15], in assay [16], in assay [17] and in assay [18].

As to `Cc1cc(C)nc(NC(=O)NS(=O)(=O)c2ccccc2C(=O)OC2COC2)n1`, the outcome in [19], in [1], in assay [2], in [3], in assay [4] and in [5] was inactive. Besides, the result in assay [6], in assay [7], in assay [8], in assay [9], in assay [10] and in [11] was inactive. The result in assay [12], in [13], in assay [20], in [15], in assay [16] and in [18] was inactive. Moreover, the AC50 in [17] is 91 µM (active).

Turning to `CNC(=O)Oc1cccc(N=CN(C)C)c1`, the AC50 in assay [19] was 96.5 µM (active); in assay [1], 107 µM (active); in assay [5], 106 µM (active); in assay [11], 50 µM (active); in [12], 50 µM (active); in assay [13] it was 50 µM (active). Also, the AC50 in assay [15] is 77.5 µM (active); in [17], 58.3 µM (active). The result in [2], in [3], in [4], in assay [6], in assay [7] and in assay [8] was inactive. For the same compound, the outcome in assay [9], in [10], in assay [20], in [16] and in [18] was inactive.

Consider `CC(C)(C)C(O)/C(=C\c1ccc(Cl)cc1Cl)n1cncn1` (centres undefined), for which the AC50 in assay [19] was 15.3 µM (active); in assay [4] it was 175 µM (active). In addition, the compound was called inactive in [1], in [2], in assay [3], in assay [5], in [6] and in assay [7]. The compound was called inactive in assay [8], in assay [9], in [10], in [11], in assay [12] and in assay [13]. Also, the call in [15], in assay [16], in [17] and in assay [18] was inactive.
